{
  "source": "PubChem BioAssay (EPA / NIEHS)",
  "note": "“And” between values parts separate entries of the source, which are not always exact repeats. Identical values can stand only once. Results filed as inconclusive are left out. Some compounds were tested as several samples or in several runs, with calls that do not always agree. The source made the active and inactive calls. Rule for the calls: active = hit-call score of the fitted dose curve at least 0.9, where 1 is the maximum; inconclusive = response in the unintended direction; inactive = score below 0.9.",
  "data": [
    {"target": "Bile acid receptor (Homo sapiens) (UniProt Q96RI1)", "sequence (Q96RI1 whole entry, looked up)": "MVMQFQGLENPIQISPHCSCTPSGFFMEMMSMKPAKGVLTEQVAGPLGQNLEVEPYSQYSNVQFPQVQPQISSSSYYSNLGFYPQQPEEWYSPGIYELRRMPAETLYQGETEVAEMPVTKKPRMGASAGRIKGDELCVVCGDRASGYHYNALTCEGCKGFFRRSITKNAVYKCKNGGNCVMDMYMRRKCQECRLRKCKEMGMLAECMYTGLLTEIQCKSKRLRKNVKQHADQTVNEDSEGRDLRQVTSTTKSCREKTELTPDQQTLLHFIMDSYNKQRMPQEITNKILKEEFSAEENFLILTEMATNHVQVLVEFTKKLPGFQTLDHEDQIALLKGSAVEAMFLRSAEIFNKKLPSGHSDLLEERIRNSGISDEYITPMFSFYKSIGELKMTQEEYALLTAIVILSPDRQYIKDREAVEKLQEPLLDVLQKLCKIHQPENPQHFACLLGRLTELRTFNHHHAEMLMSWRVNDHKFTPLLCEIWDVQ", "assay": "OT_FXR_FXRSRC1_1440: Odyssey Thera (OT) 24-hour HEK293T Protein-Complementation Assay for Farnesoid X receptor/SRC-1 Co-activator (AID 2283384)", "protocol": "OT_FXR_FXRSRC1_1440 is a cell-based assay that uses HEK293T, a human kidney cell line, with measurements taken at 24 hours after chemical dosing in a 384-well plate.OT_FXR_FXRSRC1_1440 is one of one assay component(s) measured or calculated from the OT_FXR_FXRSRC1_1440 assay. It is designed to make measurements of protein fragment complementation, a form of binding reporter, as detected with fluorescence intensity signals by Protein-fragment Complementation technology.Data from the assay component OT_FXR_FXRSRC1_1440 was analyzed into 1 assay endpoint. This assay endpoint, OT_FXR_FXRSRC1_1440, was analyzed in the positive analysis fitting direction relative to DMSO as the negative control and baseline of activity. Using a type of binding reporter, measures of receptor for gain-of-signal activity can be used to understand the binding at the pathway-level as they relate to the gene NR1H4. Furthermore, this assay endpoint can be referred to as a primary readout, because the performed assay has only produced 1 assay endpoint. To generalize the intended target to other relatable targets, this assay endpoint is annotated to the nuclear receptor intended target family, where the subfamily is non-steroidal.\nProtein-fragment complementation assay, or PCA, is a method for the identification and quantification of protein-protein interactions. In the PCA, the proteins of interest (\"bait\" and \"prey\") are each covalently linked to fragments of a third protein (e.g. DHFR, which acts as a \"reporter\"). Interaction between the bait and the prey proteins brings the fragments of the reporter protein in close proximity to allow them to form a functional reporter protein whose activity can be measured.", "values": [
      {"smiles": "Cc1ccc2oc(CN(Cc3ccccc3)C(=O)Nc3c(F)cc(F)cc3F)c(-c3ccc(Cl)cc3)c2c1", "outcome": "inactive"},
      {"smiles": "Oc1ccccc1", "outcome": "inactive"},
      {"smiles": "CCCCCCCCCCCCO", "outcome": "inactive"},
      {"smiles": "O=c1c(-c2ccc(O)cc2)coc2cc(O)cc(O)c12", "AC50": "18.9 µM (active) and 20.5 µM (active) and 18.6 µM (active)", "outcome": "inactive"},
      {"smiles": "Cc1oc2c(NC(=O)c3c(Cl)cccc3Cl)cccc2c1C(C)(C)O", "AC50": "13.5 µM (active)"},
      {"smiles": "Cc1cc2c(cc1C(F)(F)F)N(C(=O)Nc1ccc(Oc3cccnc3C)nc1)CC2", "AC50": "4.55 µM (active)"},
      {"smiles": "C[C@]12CC[C@@H]3c4ccc(O)cc4CC[C@H]3[C@@H]1CCC2=O", "AC50": "22.6 µM (active) and 35.9 µM (active) and 30 µM (active)", "outcome": "inactive"},
      {"smiles": "COc1cc(C(=O)NC2CCN(C)CC2)ccc1Nc1ncc2c(n1)N(C1CCCC1)CC(F)(F)C(=O)N2C", "AC50": "11 µM (active)"},
      {"smiles": "O=C(O)Cc1cc(I)c(Oc2ccc(O)c(I)c2)c(I)c1", "AC50": "28.6 µM (active) and 29 µM (active) and 23.8 µM (active)"},
      {"smiles": "O=C=NCCCCCCN=C=O", "outcome": "inactive"},
      {"smiles": "O=CCCCC=O", "outcome": "inactive"},
      {"smiles": "CCCCCCCCCCCO", "outcome": "inactive"},
      {"smiles": "CCN(CC)C(=O)c1cc(S(=O)(=O)Cc2ccccc2)c(N2CCC(c3ccccc3)CC2)cc1N(CC)CCN(C)C", "AC50": "4.38 µM (active)"},
      {"smiles": "CCN(Cc1cccnc1)C(=O)c1cccc(Cl)c1[C@]1(C)C(=O)N(Cc2ccc(OC)cc2OC)c2ccc(Cl)cc21", "AC50": "0.59 µM (active)"},
      {"smiles": "CCCOC(=O)c1cc(O)c(O)c(O)c1", "outcome": "inactive"},
      {"smiles": "O=C(O)Cn1c(=O)n(Cc2ccc(Br)cc2F)c(=O)c2ccc(Cl)cc21", "outcome": "inactive"},
      {"smiles": "CCOC(=O)O[C@H](C)OC(=O)c1ccc2c(c1)cc(C(=O)NC1CCN(C(C)C)CC1)n2Cc1cc(-c2ccc(Cl)s2)on1", "AC50": "74.9 µM (active)"},
      {"smiles": "CC1=CC(=O)/C(=C(/C)O)C(=O)O1", "outcome": "inactive"},
      {"smiles": "Cc1ncc(CO)c(CO)c1O", "outcome": "inactive"},
      {"smiles": "CCCCOC(=O)CC(CC(=O)OCCCC)(OC(C)=O)C(=O)OCCCC", "outcome": "inactive"},
      {"smiles": "CC1(C)NC(=O)N(c2ccc([N+](=O)[O-])c(C(F)(F)F)c2)C1=O", "outcome": "inactive"},
      {"smiles": "CN(C[C@@H](CC[N+]12CCC(C3CCCCC3)(CC1)CC2)c1ccc(Cl)c(Cl)c1)C(=O)c1cc(C(F)(F)F)cc(C(F)(F)F)c1", "AC50": "78.1 µM (active)"},
      {"smiles": "CN1C(=O)N(c2ccccc2Br)Cc2cnc(Nc3ccc4c(c3)OCC(CO)O4)nc21", "note": "(stereo not given)", "AC50": "0.54 µM (active)"},
      {"smiles": "c1ccc(C[n+]2cccc3ccccc32)cc1", "outcome": "inactive"},
      {"smiles": "O=C1CCC(C2CCCCC2)CC1", "outcome": "inactive", "AC50": "38.4 µM (active)"},
      {"smiles": "CCCC(=O)OCCC(C)C", "outcome": "inactive"},
      {"smiles": "O=C(O)c1ccccc1C(=O)OCc1ccccc1", "outcome": "inactive"},
      {"smiles": "Clc1cc(Cl)c2c(c1)N=C1CCCCCN1C2", "outcome": "inactive"},
      {"smiles": "OCCO", "outcome": "inactive"},
      {"smiles": "O=C(OCCCCCCOC(=O)c1ccccc1)c1ccccc1", "outcome": "inactive"},
      {"smiles": "NCc1cccc(C2CCN(C(=O)c3ccc(C#Cc4ccccc4F)o3)CC2)c1", "outcome": "inactive"},
      {"smiles": "c1ccc2ccccc2c1", "outcome": "inactive"},
      {"smiles": "O=C(O)c1ccccc1-n1cc(C(=O)O)c(=O)c2cc(Nc3c(F)cc(F)cc3Cl)c(Cl)cc21", "outcome": "inactive"},
      {"smiles": "CC/C(=C(/CC)c1ccc(O)cc1)c1ccc(O)cc1", "outcome": "inactive"},
      {"smiles": "CC(C)(C)c1csc(-c2cc3cc(OCc4ccccc4CC(=O)O)ccc3o2)n1", "AC50": "69.8 µM (active)"},
      {"smiles": "Cc1c2ccccc2c(C)c2c1ccc1ccccc12", "outcome": "inactive"},
      {"smiles": "COc1cccc([C@H](O)C2CCN(CCc3ccc(F)cc3)CC2)c1OC", "outcome": "inactive"}
    ]}
  ]
}
